From PubChem BioAssay come the findings set out here.

Experiment [1] concerns Plasmodium falciparum Sir2 (PF13_0152, Sir2A). In words: Plasmodium falciparum Sir2A binding compounds – biochemical, small-molecule microarray, 635 nm fluorescence, primary screen (AID 1098).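 Note: score merges spot fluorescence intensity with its signal-to-noise ratio.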 Particulars: fluorescence 635 nm, higher = more signal.
Experiment [2] can be described thus: probe aDKK1 binding to arrayed compounds – biochemical, biotinylated probe, 635/667 nm fluorescence, primary screen (AID 1099).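 Note: score merges 667nm spot fluorescence with signal to noise across triplicate slides; reference of the scale not given here.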 Particulars: small-molecule microarray, higher = more signal.
A short description of experiment [3]: probe aCHRDL2 binding to arrayed compounds – biochemical, biotinylated probe, 635/667 nm fluorescence, primary screen (AID 1100). Particulars: small-molecule microarray, higher = more signal.
Experiment [4] is described as follows: change in splice reporter luminescence, either direction, cell-based, HEK293, spliceosome inhibition project, primary screen (AID 1101).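 Note: HEK293 cells carrying a splicing-competent luciferase reporter gene; test concentration not given here.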 Particulars: HEK293 splicing luciferase reporter, 24 h, higher = more signal, called active from +8 up or from −8 down. (In general: Reporter assays use an easily measured gene product as a stand-in for the process of interest.)

The target in experiment [5] is Fibroblast growth factor 10 (Homo sapiens) (UniProt O15520). Put plainly: compounds binding fibroblast growth factor 10 – biochemical, small-molecule microarray, 635 nm fluorescence, primary screen (AID 1102). To be noted: FGF10 binding, fluorescence 635 nm, higher = more signal.
Experiment [6] relates to glycogen synthase kinase-3 (GSK3A per assay name; protocol says GSK3B). In words: compounds binding glycogen synthase kinase-3 – biochemical, small-molecule microarray, 635 nm fluorescence, GSK3A, primary screen (AID 1103). Note: the record names both GSK3A and GSK3B. To be noted: fluorescence 635 nm, higher = more signal.
For experiment [7], the target named is Epidermal growth factor receptor (Homo sapiens) (UniProt P00533). In words: compounds binding epidermal growth factor receptor – biochemical, small-molecule microarray, 635 nm fluorescence, primary screen (AID 1104).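 Note: score merges 667 nm emission intensity with spot signal to noise over triplicate slides.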 To be noted: EGFR binding, higher = more signal.
Experiment [8] addresses Follistatin-related protein 3 (Homo sapiens) (UniProt O95633). Put plainly: compounds binding follistatin-related protein 3 – biochemical, small-molecule microarray, 635 nm fluorescence, primary screen (AID 1105).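 Note: score merges emission near 667 nm and signal to noise per printed spot across three slides.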 To be noted: FSTL3 binding, higher = more signal.
For experiment [9], the target named is Dickkopf-related protein 1 (Homo sapiens) (UniProt O94907). Put plainly: small molecules binding DKK1 protein – biochemical, small-molecule microarray, 635 nm fluorescence scan, primary screen (AID 1106).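 Note: score merges emission near 667 nm with signal to noise over three replicate slides.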 To be noted: higher = more signal.
Experiment [10] concerns Inhibin beta A chain (activin A). Put plainly: small molecules binding activin A – biochemical, small-molecule microarray, 635 nm fluorescence scan, primary screen (AID 1107).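 Note: mouse activin A protein probed at 4.33 µg/mL on printed slides; score merges bound-protein fluorescence near 667 nm with spot signal-to-noise.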 To be noted: INHBA, higher = more signal.

Each structure is given as a SMILES string. Active and inactive are the calls of the source.

Follistatin-related protein 3 (Homo sapiens), sequence (O95633 whole entry, looked up): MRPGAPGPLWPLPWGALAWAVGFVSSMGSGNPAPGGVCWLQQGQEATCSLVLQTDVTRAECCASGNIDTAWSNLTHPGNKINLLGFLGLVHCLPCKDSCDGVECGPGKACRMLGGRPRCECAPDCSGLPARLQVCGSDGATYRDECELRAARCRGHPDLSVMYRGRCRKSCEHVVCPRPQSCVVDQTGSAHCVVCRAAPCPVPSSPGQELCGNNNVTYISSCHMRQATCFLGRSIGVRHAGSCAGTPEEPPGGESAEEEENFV
Dickkopf-related protein 1 (Homo sapiens), sequence (O94907 whole entry, looked up): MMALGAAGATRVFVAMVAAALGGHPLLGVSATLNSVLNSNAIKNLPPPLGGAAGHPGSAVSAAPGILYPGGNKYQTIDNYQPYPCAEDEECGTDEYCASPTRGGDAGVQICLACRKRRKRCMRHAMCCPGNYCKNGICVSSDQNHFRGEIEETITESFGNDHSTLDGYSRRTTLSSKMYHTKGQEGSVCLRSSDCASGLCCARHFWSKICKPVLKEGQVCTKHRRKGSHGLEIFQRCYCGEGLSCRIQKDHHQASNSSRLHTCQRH
Fibroblast growth factor 10 (Homo sapiens), sequence (O15520 whole entry, looked up): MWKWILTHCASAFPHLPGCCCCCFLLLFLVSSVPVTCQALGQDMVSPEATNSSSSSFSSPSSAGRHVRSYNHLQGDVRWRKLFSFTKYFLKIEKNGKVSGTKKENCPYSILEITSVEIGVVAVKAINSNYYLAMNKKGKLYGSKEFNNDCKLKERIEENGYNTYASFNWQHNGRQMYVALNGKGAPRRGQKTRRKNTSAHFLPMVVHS
Epidermal growth factor receptor (Homo sapiens), sequence (P00533 whole entry, looked up): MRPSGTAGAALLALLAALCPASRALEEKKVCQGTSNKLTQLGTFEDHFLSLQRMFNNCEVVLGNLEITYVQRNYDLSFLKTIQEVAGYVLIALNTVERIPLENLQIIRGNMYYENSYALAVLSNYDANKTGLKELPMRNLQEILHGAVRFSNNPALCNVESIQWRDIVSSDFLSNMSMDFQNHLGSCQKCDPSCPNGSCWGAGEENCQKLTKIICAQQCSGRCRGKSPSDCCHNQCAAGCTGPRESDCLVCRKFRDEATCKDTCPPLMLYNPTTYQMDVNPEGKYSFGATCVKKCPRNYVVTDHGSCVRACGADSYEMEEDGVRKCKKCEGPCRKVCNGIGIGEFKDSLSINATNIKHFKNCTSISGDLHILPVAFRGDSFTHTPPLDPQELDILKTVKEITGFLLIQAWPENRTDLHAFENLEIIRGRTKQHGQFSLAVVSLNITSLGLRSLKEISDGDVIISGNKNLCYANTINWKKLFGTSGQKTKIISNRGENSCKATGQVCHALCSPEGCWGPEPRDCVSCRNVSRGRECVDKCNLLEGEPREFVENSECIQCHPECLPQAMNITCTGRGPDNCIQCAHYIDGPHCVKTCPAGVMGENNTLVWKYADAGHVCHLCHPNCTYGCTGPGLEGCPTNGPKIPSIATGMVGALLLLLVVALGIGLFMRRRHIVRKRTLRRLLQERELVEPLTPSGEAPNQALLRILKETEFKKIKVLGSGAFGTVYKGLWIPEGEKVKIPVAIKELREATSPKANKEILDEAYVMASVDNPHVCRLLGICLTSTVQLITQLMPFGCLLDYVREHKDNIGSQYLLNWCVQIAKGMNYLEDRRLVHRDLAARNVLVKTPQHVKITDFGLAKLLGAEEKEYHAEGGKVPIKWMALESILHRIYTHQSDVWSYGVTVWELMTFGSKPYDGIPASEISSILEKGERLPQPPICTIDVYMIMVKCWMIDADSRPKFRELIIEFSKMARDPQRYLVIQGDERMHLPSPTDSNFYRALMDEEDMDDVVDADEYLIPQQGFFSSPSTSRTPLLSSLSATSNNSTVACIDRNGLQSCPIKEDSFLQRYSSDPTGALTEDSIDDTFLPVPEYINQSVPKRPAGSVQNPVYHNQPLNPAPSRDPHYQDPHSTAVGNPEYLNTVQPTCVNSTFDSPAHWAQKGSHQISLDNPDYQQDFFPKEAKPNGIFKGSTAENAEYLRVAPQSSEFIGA

In the case of `COCCOC(=O)N1C(=O)[C@@]2(c3cc(C#Cc4ccc(OC)cc4)ccc31)[C@H](C(=O)Nc1nc3ccccc3s1)[C@H]1C(=O)O[C@H](c3ccccc3)[C@H](c3ccccc3)N1[C@@H]2c1ccccc1OCCO`, the composite z-score is 0.655 in experiment [1]; -0.0582 in [2]; -0.149 in [3]; 0.517 in experiment [5]; 0.731 in [6]; 0.29 in experiment [7]. The composite z-score in [8] is 0.909; in experiment [9] it was 0.534; in experiment [10] it was 0.629. Also, in experiment [4], the z-score was -2.03 (inactive).

In the case of `COC(=O)Cn1c(C(=O)N(C)C)cc2c1C[C@H]1CN(C(=O)c3ccccc3)[C@@](Cc3ccc(OC)cc3)(C(=O)OC)[C@@H]21`, the composite z-score was 1.39 in experiment [1]; 0.311 in [2]; 0.635 in experiment [3]; 1.13 in experiment [5]; -0.196 in experiment [6]; 0.0287 in [7]. The composite z-score was 0.36 in experiment [8], -0.165 in experiment [9] and 0.421 in experiment [10]. Further, the z-score in [4] was -4.19 (inactive).

On to `N#Cc1ccc(C(O)C2C=CC3C(=O)NC(=O)C3N2Nc2ccccn2)cc1` (stereo not given), for which the composite z-score in experiment [1] is 0.348; in [2] it was -0.164; in [3] it was 0.425; in [5], 0.0221; in experiment [6], 0.137; in experiment [7] it was 0.362. Further, the composite z-score in experiment [8] is -0.193; in experiment [9] it was 0.0057; in experiment [10], 0.921. Further, in experiment [4], the z-score was -0.785 (inactive).

On to `C=CCC(OC(C)=O)[C@@H]1[C@@H](N(Cc2cc3ccccc3o2)C(=O)Cc2ccc(OC)cc2)c2cc(OCCCO)ccc2N1C(=O)Cc1ccc2ccccc2c1` (stereo not given in full), for which the composite z-score is -0.542 in experiment [1]; -0.217 in experiment [2]; 0.689 in experiment [3]; -0.448 in experiment [5]; -1.52 in experiment [6]; -0.227 in experiment [7]. The composite z-score in [8] was -0.471; in [9], -0.62; in experiment [10] it was 0.806. The z-score in experiment [4] is -0.475 (inactive).

`COC(=O)[C@@]1(Cc2ccccc2CN=[N+]=[N-])COC(c2ccc(OCCCO)cc2)=N1`: the composite z-score in experiment [1] was 1.97; in experiment [2], 0.269; in experiment [3] it was 1.23; in experiment [5], -1.76; in [6], -1.02; in experiment [7], -1.76. The composite z-score in [8] was -1.68; in experiment [9] it was -3.61; in [10], -1.48. Further, the z-score in experiment [4] was 0.861 (inactive).

For the molecule `Cc1ccc(S(=O)(=O)N2[C@@H](c3ccccc3)C(C(=O)O)=CC[C@H]2c2ccc(C#N)cc2)cc1`, the composite z-score in experiment [1] was found to be 1.16; in experiment [2] it was 0.543; in experiment [3], 0.864; in [5], 0.888; in experiment [6], 0.379; in experiment [7] it was 0.0164. The composite z-score in [8] is 0.273; in experiment [9], -0.522; in experiment [10], 0.667. In addition, the z-score in experiment [4] was -0.0152 (inactive).

Turning to `C=CC[C@@]1(C(=O)O)N=C(c2ccc(OCCCO)cc2)O[C@@H]1c1ccccc1CN=[N+]=[N-]`, the composite z-score in experiment [1] stood at 0.802; in experiment [2] it was 0.682; in experiment [3], 0.062; in experiment [5], 0.397; in [6], 0.828; in experiment [7] it was 0.583. Moreover, the figures for the composite z-score in experiment [8], in experiment [9] and in [10] were 1.17, 0.592 and 1.15, respectively. In experiment [4], the z-score was -1.38 (inactive).

Take `C#CCN(C/C=C/c1ccccc1)[C@H](CO[Si](C)(C)C(C)(C)C)c1ccccc1`: the composite z-score is 0.209 in experiment [1]; -0.454 in experiment [2]; -0.541 in [3]; 0.108 in experiment [5]; -0.871 in [6]; -0.468 in [7]. Moreover, the results for the composite z-score in experiment [8], in experiment [9] and in [10] were -0.261, -0.156 and -0.0543, respectively. Also, the z-score in experiment [4] is -0.736 (inactive).

Regarding `COc1ccc(NN2C(C(O)c3cc(C(F)(F)F)cc(C(F)(F)F)c3)C=CC3C(=O)N(C4CCCCC4)C(=O)C32)cc1` (stereo not given), the composite z-score in experiment [1] was 1.12; in experiment [2], 1.28; in [3] it was 0.751; in experiment [5], 0.37; in experiment [6] it was 0.977; in experiment [7], 0.0981. Moreover, the composite z-score in experiment [8] was 0.384; in experiment [9], -0.292; in experiment [10] it was 0.639. Further, the z-score in experiment [4] was -1.08 (inactive).

Regarding `O=C1NC(=O)C2C1C=CC(C(O)c1cccc(O)c1)N2Nc1ccc(Cl)cc1Cl` (stereo not given), the composite z-score is -0.195 in [1]; 0.454 in experiment [2]; 0.815 in [3]; 0.0046 in experiment [5]; -0.607 in experiment [6]; -0.531 in experiment [7]. Also, the composite z-score was -0.358 in experiment [8], -0.555 in experiment [9] and 0.519 in experiment [10]. The z-score in experiment [4] is 1.16 (inactive).

For `CCCCC(=C=CC[C@@H](O)c1cccc(OCCO)c1)CCO`, the composite z-score is 1.36 in [1]; -0.252 in experiment [2]; 0.254 in [3]; 0.504 in experiment [5]; -0.224 in experiment [6]; -0.556 in experiment [7]. Further, the composite z-score in [8] is -0.254; in experiment [9] it was -0.591; in [10], 0.134. Besides, the z-score in experiment [4] was 0.413 (inactive).

For the molecule `CCCCC(O)C1C=CC2C(=O)N(C)C(=O)C2N1Nc1ccccc1` (stereo not given), the composite z-score in experiment [1] is 0.236; in [2], 0.304; in [3] it was 0.411; in experiment [5] it was 0.191; in experiment [6] it was -0.0703; in experiment [7], -0.319. For the same molecule, the figures for the composite z-score in [8], in experiment [9] and in [10] were 0.0934, -0.8 and 1.24, respectively. For the same molecule, the z-score in experiment [4] was 0.94 (inactive).

As to `COCC1=C([C@H](O)CCc2ccccc2)[C@H](CO)n2c(=O)n(-c3ccccc3)c(=O)n2C1`, the composite z-score was -0.285 in experiment [1]; -0.412 in [2]; -0.39 in experiment [3]; -0.187 in experiment [5]; -0.295 in [6]; 0.445 in experiment [7]. For the same molecule, the figures for the composite z-score in [8], in experiment [9] and in [10] were -0.41, 0.353 and 0.785, respectively. For the same molecule, the z-score in experiment [4] is -1.12 (inactive).

For the molecule `C[N+](C)(C)CCCCCCNC(=O)[C@H]1C[C@H]2C(=O)NCC(=O)N2[C@H]1c1cccc(OCCO)c1`, the composite z-score was 1.75 in experiment [1]; -0.149 in experiment [2]; 0.0218 in experiment [3]; 0.439 in experiment [5]; 0.548 in [6]; 0.228 in experiment [7]. For the same molecule, the composite z-score in experiment [8] worked out at 0.969; in [9], 1.28; in experiment [10], 0.169. Also, the z-score in [4] is -0.34 (inactive).

For the molecule `CCCC[C@@H]1C[C@H]1[C@@H](NC(=O)Cc1ccccc1)c1ccc(Cl)cc1`, the composite z-score turned out to be 0.906 in [1]; 1.22 in [2]; 1.45 in experiment [3]; 0.592 in [5]; 0.937 in experiment [6]; 0.0572 in [7]. Further, the composite z-score in experiment [8] was 0.868; in experiment [9], -0.946; in experiment [10] it was 0.674. Further, the z-score in experiment [4] was -0.0981 (inactive).

`CCC(CC)C(O)C1C=CC2C(=O)N(C)C(=O)C2N1N1CCCCC1` (stereo not given): the composite z-score in [1] amounted to 0.669; in experiment [2], 1.72; in experiment [3], 0.906; in experiment [5], 0.91; in [6], 0.93; in experiment [7] it was 0.411. The composite z-score in experiment [8] stood at 1.43; in experiment [9], 0.233; in experiment [10], 0.539. The z-score in [4] is 1.58 (inactive).

With `COCCOC(=O)N1C(=O)[C@@]2(c3cc(C#CCCO)ccc31)[C@H](c1ccccc1OCCO)N1[C@H](c3ccccc3)[C@H](c3ccccc3)OC(=O)[C@H]1[C@@H]2C(=O)N1CCc2cc(OC)c(OC)cc2C1`, the composite z-score in [1] turned out to be 1.12; in experiment [2], 0.161; in experiment [3], 0.395; in [5], 1.34; in experiment [6] it was 1.28; in experiment [7] it was 0.529. Moreover, the composite z-score worked out at 1.39 in experiment [8], 0.421 in experiment [9] and 0.504 in experiment [10]. In experiment [4], the z-score was -0.221 (inactive).
